Growth data for six molecules are collected here from PubChem BioAssay (NCI).

This is part of a sample that, as a whole, favours compounds with a hit. Of some 83,000 tested, about 20% had one in any assay.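 The test compound was applied at a single concentration to cells in 96-well plates for 48 hours, and percent growth was recorded.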 Unmarked numbers belong to inactive results. Calls of active or inactive are those of the source. How the source made its calls: active means growth percent below 10; inactive means the rest.

What all share (assay): NCI-60 one-dose screen, 48 h (100 = growth as untreated, 0 = no growth, -100 = all killed)
Test [1] relates to SR leukemia. The conditions noted are these: 10 µM unless noted.
Test [2] concerns RPMI-8226 leukemia. The conditions noted are these: 10 µM unless noted.
Test [3] deals with OVCAR-8 ovarian. The conditions noted are these: 10 µM unless noted.
For test [4], the system named is OVCAR-5 ovarian. The conditions noted are these: 10 µM unless noted.
The test system of test [5] is OVCAR-4 ovarian. The settings on record: 10 µM.
The subject of test [6] is IGROV1 ovarian. The settings on record: 10 µM unless noted.
Test [7] deals with OVCAR-3 ovarian. The conditions noted are these: 10 µM unless noted.
For test [8], the system named is HS 578T breast. The conditions noted are these: 10 µM unless noted.
Test [9] has as its system NCI/ADR-RES ovarian. The settings on record: 10 µM unless noted.
In test [10] the test system is T-47D breast. The conditions noted are these: 10 µM unless noted.
Test [11] relates to BT-549 breast. The settings on record: 10 µM unless noted.
Test [12] concerns MDA-MB-435 melanoma. The settings on record: 10 µM unless noted.
The test system of test [13] is SW-620 colon. The settings on record: 10 µM unless noted.
Test [14] deals with MCF7 breast. The settings on record: 10 µM unless noted.
Test [15] deals with HCT-116 colon. The settings on record: 10 µM unless noted.
For test [16], the system named is HCC-2998 colon. The conditions noted are these: 10 µM unless noted.
Test [17] has as its system KM12 colon. The conditions noted are these: 10 µM unless noted.

With `CCOC(=O)c1nn(C2CCCCO2)c2ccc(NC(=O)CN3CCOCC3)cc12` (centres undefined), the growth in test [1] was 112%; in test [2], 109%; in test [3] it was 99.6%; in test [4] it was 102%; in test [5], 102%; in test [6], 102%. Moreover, the growth was 107% in test [7]; 99.3% in test [8]; 104% in test [9]; 98.9% in test [10]; 101% in test [11]; 106% in test [12]. Further, the growth in test [13] was 104%; in test [14], 97.3%; in [15], 90.5%; in test [16], 109%; in test [17], 105%.
Take `Cc1cccc(C[C@H](NC(=O)Nc2ccc(Cl)cc2F)C(=O)N[C@@H]2C(=O)N3C[C@H](OC(=O)CCN(C)C)C[C@H]3C(=O)N3CCCC[C@H]3C(=O)N[C@@H](C)C(=O)N3C[C@H](C)C[C@H]3C(=O)O[C@H]2C)c1`: the growth in test [1] was 28.7%; in [2], 10%; in test [3] it was 16.8%; in test [4] it was 32.6%; in test [5], 11.4%; in [6], 35.6%. The growth in test [7] is 8.87% (active); in [8] it was 26.2%; in [9], 94.9%; in test [10], 13.8%; in test [11], 4.55% (active); in test [12] it was 14.6%. For the same molecule, the growth was 30.2% in test [13]; 13.4% in test [14]; -29% (active) in [15]; 19% in [16]; 23% in test [17].
With `COc1ccc(-c2cc(-c3ccccc3)nc(NCCNc3ccnc4cc(Cl)ccc34)n2)cc1`, the growth is -7.13% (active) in [1]; -34.4% (active) in [2]; -60.2% (active) in [3]; -96.6% (active) in [4]; -48.8% (active) in test [5]; -74.1% (active) in [6]. The growth in [7] was -82.6% (active); in test [8] it was -53.9% (active); in test [9] it was -71.9% (active); in [10], -64.6% (active); in test [11], -69.4% (active); in test [12], -68.8% (active). Also, the growth is -68.2% (active) in test [13]; -75.7% (active) in test [14]; -74.1% (active) in test [15]; -81.1% (active) in test [16]; -72.7% (active) in test [17].
In the case of `COc1ncc(-c2ccc3nccc(C#CCCCCC(=O)NO)c3c2)cc1NS(=O)(=O)c1ccc(F)cc1F`, the growth in test [1] was -24.5% (active); in test [2], -25.1% (active); in [3], -12.8% (active); in test [4] it was 4.43% (active); in test [5], 24.9%; in test [6], -21.6% (active). The growth in test [7] was -31.6% (active); in [8] it was -23.8% (active); in test [9], 55.3%; in test [10] it was -22.6% (active); in test [11], -13.2% (active); in test [12], -7.72% (active). Moreover, the growth in [13] is -30.9% (active); in test [14], 2.33% (active); in test [15], -50.3% (active); in test [16] it was 7.27% (active).
On to `CC(C)(C)c1cc(C(=O)N2CCC(C(=O)NCCN)CC2)cc(C(C)(C)C)c1`, for which the growth in test [1] is 98.4%; in test [2], 94.4%; in [3] it was 99%; in test [4], 98.9%; in [5], 105%; in [6], 95.6%. For the same molecule, the growth in test [8] was 92%; in test [9], 104%; in test [10], 78.8%; in test [11], 95.4%; in test [12], 98%; in [13] it was 103%. Moreover, the growth in test [14] was 92%; in test [15] it was 99.4%; in test [16], 106%; in test [17], 105%.
For `Cc1ccc(-c2cc(-c3ccc(C)cc3)nc(NCCNc3ccnc4cc(Cl)ccc34)n2)cc1`, the growth in [1] is 2.87% (active); in test [2], -22% (active); in [3], -53.4% (active); in test [4], -34.9% (active); in [5] it was -31.4% (active); in test [6], -66.2% (active). Further, the growth was -46.7% (active) in [8]; -63.1% (active) in test [9]; -69.2% (active) in test [10]; 57.7% in test [11]; -76.4% (active) in test [12]; -64.9% (active) in test [13]. Moreover, the growth was -77.3% (active) in test [14], -84.5% (active) in [15], -80.2% (active) in [16] and -73% (active) in test [17].
